HIF-2a inh: inhibitors of HIF-2a. 786-0 RCC cells HIF-2a reporter, luciferase luminescence, overnight. inhibition, % at 18.8 µM. hit rate 0.72% among 360,000;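 active = inhibition of the luminescence signal of 40% or more relative to plate controls, in a single-dose primary screen at 18.75 µM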
TROY signal inh: TROY signaling inhibition; hit rate 0.98% among 360,000; inhibition, % at 10 µM; Q293 LMP1-TROYcd NF-kB luciferase reporter, 4 h;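 active = compounds whose plate-normalised and pattern-corrected inhibition of the luciferase reporter signal at the single screening dose is 50% or more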
CF NFkB block: blocks PAF-induced NF-kB reporter in cystic fibrosis cells; KKLEB NF-kB-GFP reporter, GFP fluorescence overnight; inhibition, % at 5 µM; hit rate 0.86% among 360,000;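 active = at least 50% inhibition at 5 µM, scaled per plate between neutral and stimulator controls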;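 note: PAF is a Pseudomonas aeruginosa culture filtrate used as stimulus; plate controls were PAF-stimulated DMSO wells for no effect and unstimulated DMSO wells for full effect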
Peg3 prom inh: reduces Peg3 promoter-driven luciferase expression in HeLa; hit rate 1.7% among 360,000; inhibition, % at 20 µM; HeLa PEG-Prom luciferase reporter, luminescence, overnight;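 active = inhibition of at least 50% at 20 µM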
KKLEB tox: CF airway cell cytotoxicity counter-screen; KKLEB CF airway cells viability, ATPlite luminescence, overnight; stronger effect = lower value; cells stimulated with P. aeruginosa culture filtrate; activity change (cytotoxicity), % at 5 µM; hit rate 0.36% among 360,000; AID 602141;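 active = corrected activity change at or below -50% at 5 µM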
TWEAK Fn14 block: inhibitors of TWEAK-Fn14 interaction signaling; AID 1159606; inhibition, % at 10 µM; TWEAK-stimulated Fn14 reporter cells, luciferase luminescence, 8 h; hit rate 2% among 360,000; in the data active = inhibition above about 50%
Numbers without * were called inactive; · = no result shown. A selection: hits, their analogues and other compounds. The true share with any hit is near 3.9%.

SMILES | HIF-2a inh | TROY signal inh | CF NFkB block | Peg3 prom inh | KKLEB tox | TWEAK Fn14 block
CCN(CC)C(=S)Oc1ccc(Cl)cc1Cl | 4 | -3 | -6 | -7 | 3 | 97*
CCOC(=O)N1CCN(C(=O)CS(=O)(=O)c2cn(Cc3ccc(F)cc3)c3ccccc23)CC1 | 4 | -15 | -7 | -1 | 10 | -3
Cc1ccc(C2CC(C(F)F)n3ncc(C(=O)Nc4cnn(Cc5ccccc5C)c4)c3N2)cc1 (centres undefined) | -6 | 36 | 19 | 61* | -16 | 13
C=CC[C@@H](CC(=O)N(CCO)Cc1ccccc1)C(=O)N[C@H](COC(=O)[C@@H](CC=C)Cc1ccc(F)cc1)Cc1ccccc1 | 2 | 31 | -11 | 45 | 13 | 19
CCOC(=O)C1CCN(c2cc(C)nc3ccc(OC)cc23)CC1 | 19 | 11 | 18 | -10 | -5 | 2
CCC(=O)C1CCCN(C(=O)c2ccc3nc(-c4cccc(OC)c4)oc3c2)C1 (centres undefined) | -85 | 53* | 26 | -132 | -19 | 39
Cc1sc(NC(=O)Cn2[nH]c(=O)c3ccccc3c2=O)nc1-c1ccccc1 | -33 | -7 | 16 | 63* | -2 | -9
COc1ccc(S(=O)(=O)N(C)C[C@@H]2Oc3cc(Br)ccc3S(=O)(=O)N([C@H](C)CO)C[C@@H]2C)cc1 | -7 | -3 | -20 | 54* | 9 | 0
O=C(Nc1ccccc1Cl)C1CCCN(S(=O)(=O)c2cccc3cccnc23)C1 (centres undefined) | 21 | 6 | -9 | 1 | 12 | -9
CCCN(C(=O)c1cc(CC)c(C)s1)c1c(N)n(Cc2ccccc2)c(=O)[nH]c1=O | 17 | -11 | 10 | 6 | -8 | -8
CCc1ccc(-c2nc(CN3CCC(C(=O)N4CCN(c5ccccc5)CC4)CC3)c(C)o2)cc1 | -9 | 27 | 18 | 88* | -21 | 94*
CCOC(=O)CNC(=O)C(CC(N)=O)NC(=O)OC(C)(C)C (centres undefined) | 6 | -25 | -18 | 14 | 8 | -8
CC(=O)Nc1sc(C)c(C)c1C(=O)OCC(=O)NCc1ccccc1 | -19 | -22 | -7 | -12 | -3 | -5
Cc1cccc(Nc2nnc(C)c(=O)n2N)c1 | -9 | -12 | 0 | -9 | -2 | -2
CC(C)(C)CC(=O)NC(=S)N1CCCCCC1 | 9 | 1 | 3 | 21 | 1 | -14
O=C1NC(=S)S/C1=C\c1cc2ccccc2nc1N1CCCCC1 | -53 | 59* | 55* | 38 | -38 | 22
CN(C)c1ccc(/C=N\NC(=O)c2csnn2)cc1 | -48 | 19 | -10 | -116 | 5 | 71*
CCOC(=O)c1c2ccc(OCC(=O)N/N=C/c3ccc(C)cc3)cc2n2ccccc12 | -30 | 15 | -11 | 84* | -5 | 15
CN1CCN(C(=O)c2cc([N+](=O)[O-])cc([N+](=O)[O-])c2)CC1 | 16 | -4 | -4 | 10 | 6 | 80*
O=C(NOC(=O)c1ccccc1)c1ccccc1 | 16 | -13 | -14 | 21 | 13 | 1
O=[N+]([O-])c1ccccc1CCc1cnc(Cl)s1 | -36 | 52* | 0 | -15 | 3 | 58*
O=C(C[n+]1cn(C(F)F)c2ccccc21)c1ccc(Br)cc1 | -1 | -31 | -14 | 7 | 12 | 86*
O=C(CN1C(=O)C2CCCCC2C1=O)N1CCN(c2ncccn2)CC1 (centres undefined) | -36 | -8 | 12 | -10 | 4 | -11
O=C(c1cnn2c(C(F)F)cc(-c3ccccc3)nc12)N1CCCCC1c1cccnc1 (centres undefined) | 20 | 8 | 22 | 16 | 2 | 12
CCOC(=O)c1[nH]c2ccc(F)cc2c1NC(=O)CN1CCN(C/C=C/c2ccccc2)CC1 | 17 | 12 | 3 | 65* | -14 | 14
SMILES | HIF-2a inh | TROY signal inh | CF NFkB block | Peg3 prom inh | KKLEB tox | TWEAK Fn14 block
CCC1(C)Cc2c(sc3nnn(CC(=O)Nc4cccc5ccccc45)c(=O)c23)CO1 (centres undefined) | 9 | 9 | -16 | 56* | 5 | -10
CC(C)(C)NS(=O)(=O)c1ccc(NS(=O)(=O)Cc2ccccc2)cc1 | -7 | -4 | 5 | 5 | -17 | -3
COCC(=O)N(Cc1cc2ccccc2[nH]c1=O)c1ccc(OC)cc1 | 5 | -2 | 9 | 15 | 4 | 7
CCCCCc1cc(=O)oc2c(C(CCN3CCCC(C)C3)c3ccc(N(C)C)cc3)c(OC)cc(OC)c12 (centres undefined) | -7 | 17 | 26 | 94* | -7 | 0
O=C1C=C(NCCc2cc(Br)c(O)c(Br)c2)C(=O)c2ncccc21 | 9 | 38 | 76* | 93* | -33 | 94*
CCn1cc(/C=C(\NC(=O)c2ccc(OC)c(OC)c2)C(=O)N2CCOCC2)c2ccccc21 | 12 | -5 | -9 | 6 | -3 | -2
